# Data as given in the supplement of paper PMC6992640.
# Test system: WHIM30 (cells of a triple-negative basal-like breast cancer xenograft)
# Assay: cell viability of combination (% of vehicle); higher = less cytotoxic
# Settings: 1 µM; 72 h; partner dose: 10 nM
# Experimental: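 PDX cells were treated for 72 h with each drug at 1 µM plus carfilzomib (10 nM; 100 nM for WHIM2). Luciferase viability is expressed as percent of vehicle.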
row,Compound,cell viability of combination
1,Cc1cc(C(C#N)c2ccc(Cl)cc2)c(Cl)cc1NC(=O)c1cc(I)cc(I)c1O (stereo not given) [Closantel] + CC(C)C[C@H](NC(=O)[C@H](CCc1ccccc1)NC(=O)CN1CCOCC1)C(=O)N[C@@H](Cc1ccccc1)C(=O)N[C@@H](CC(C)C)C(=O)[C@@]1(C)CO1 [Carfilzomib],16.8
2,CCCCCCCCCCCCCCCC[N+](C)(C)C.[Br-] [Cetrimonium Bromide (CTAB)] + CC(C)C[C@H](NC(=O)[C@H](CCc1ccccc1)NC(=O)CN1CCOCC1)C(=O)N[C@@H](Cc1ccccc1)C(=O)N[C@@H](CC(C)C)C(=O)[C@@]1(C)CO1 [Carfilzomib],12
3,Cc1cc(C(C#N)c2ccc(Cl)cc2)c(Cl)cc1NC(=O)c1cc(I)cc(I)c1[O-].[Na+] (stereo not given) [Closantel Sodium] + CC(C)C[C@H](NC(=O)[C@H](CCc1ccccc1)NC(=O)CN1CCOCC1)C(=O)N[C@@H](Cc1ccccc1)C(=O)N[C@@H](CC(C)C)C(=O)[C@@]1(C)CO1 [Carfilzomib],17.8
4,CCCCCCCCCCCC[N+](C)(C)CCOc1ccccc1.[Br-] [Domiphen Bromide] + CC(C)C[C@H](NC(=O)[C@H](CCc1ccccc1)NC(=O)CN1CCOCC1)C(=O)N[C@@H](Cc1ccccc1)C(=O)N[C@@H](CC(C)C)C(=O)[C@@]1(C)CO1 [Carfilzomib],9.06
5,CCCCCCCCCCCCCCCC[n+]1ccccc1.[Cl-] [Cetylpyridinium Chloride] + CC(C)C[C@H](NC(=O)[C@H](CCc1ccccc1)NC(=O)CN1CCOCC1)C(=O)N[C@@H](Cc1ccccc1)C(=O)N[C@@H](CC(C)C)C(=O)[C@@]1(C)CO1 [Carfilzomib],11.9
